Screens as filed in PubChem BioAssay.
CtBP-E1A blk – CtBP/E1A binding inhibition | actives 0.49% (n = 340,000) | AID 651724 | activity change, % (test concentration not listed) | AlphaScreen GST-E1A/His-CtBP binding, 1536-well; active compounds read low; in the data active = activity change below about -65%; inconclusive = mostly about -30% to -63%
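Steps: dispense buffer (Tris pH 8.0, NaCl 300 mM, TCEP 1 mM, BSA, Tween 20); add 5X protein mix (GST-E1A, His-CtBP, 125 nM each); pin 23 nL compound; 2 h at 37 °C, dark; add 5X beads (50 ug/mL); 1 h; read.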
L3MBTL1 block – blocks human L3MBTL1 | Q9Y468 | AlphaScreen L3MBTL1–H3K9me1 peptide binding | Potency, µM (highest dose often 57.1 µM), actives largely listed as inhibitors | actives 0.66% (n = 230,000) | AID 485360; also: nearly all actives have a fitted effect of over 60% in size
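AlphaScreen proximity signal between nickel-chelate acceptor and streptavidin donor beads (final 10 ug/mL) reports binding of 50 nM L3MBTL1 to 75 nM biotin-H3 K9me1 peptide; complex incubated with compounds 30 min at room temperature; cefsulodin titration as control.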
Eya2 phos inh – blocks the phosphatase activity of human Eya2 | O00167 | recombinant Eya2, OMFP fluorescence dephosphorylation (OMFP is methylfluorescein phosphate) | Potency, µM (titrated, usually from 76.9 µM), usual class: inhibitors | actives 0.006% (n = 330,000)
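Eya2 protein (added as 0.2 uM solution) was preincubated with compound for 10 min at ambient temperature in 50 mM HEPES pH 7.5, 50 mM NaCl, 5 uM MgCl2, 0.05% BSA, 1 mM DTT. OMFP (added at 50 uM) then reacted 10 min; fluorescence read at 485/525 nm.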
uPA generation – blocks generation of uPA at the cell surface; cell surface uPA generation assay, qHTS; Potency, µM (doses to about 38.3 µM), usual class: inhibitors; actives 0.31% (n = 330,000); active = well fitted inhibition curve with a large enough effect; inconclusive = small, poorly fitted or top-dose-only effect; inactive = no such curve, though single readings can be large or run the other way; tested in mouse RAW 264.7 cells; also: nearly all actives have a fitted effect of over 55% in size
USP2a block – inhibitors of human ubiquitin-specific protease USP2a; O75604; USP2 core, Ub-CHOP2 coupled fluorogenic reporter, 485/531; Potency, µM (series often up to 38.3 µM), hits mostly inhibitors; actives 0.01% (n = 330,000); AID 463254
Target sequence (O75604 whole entry, looked up): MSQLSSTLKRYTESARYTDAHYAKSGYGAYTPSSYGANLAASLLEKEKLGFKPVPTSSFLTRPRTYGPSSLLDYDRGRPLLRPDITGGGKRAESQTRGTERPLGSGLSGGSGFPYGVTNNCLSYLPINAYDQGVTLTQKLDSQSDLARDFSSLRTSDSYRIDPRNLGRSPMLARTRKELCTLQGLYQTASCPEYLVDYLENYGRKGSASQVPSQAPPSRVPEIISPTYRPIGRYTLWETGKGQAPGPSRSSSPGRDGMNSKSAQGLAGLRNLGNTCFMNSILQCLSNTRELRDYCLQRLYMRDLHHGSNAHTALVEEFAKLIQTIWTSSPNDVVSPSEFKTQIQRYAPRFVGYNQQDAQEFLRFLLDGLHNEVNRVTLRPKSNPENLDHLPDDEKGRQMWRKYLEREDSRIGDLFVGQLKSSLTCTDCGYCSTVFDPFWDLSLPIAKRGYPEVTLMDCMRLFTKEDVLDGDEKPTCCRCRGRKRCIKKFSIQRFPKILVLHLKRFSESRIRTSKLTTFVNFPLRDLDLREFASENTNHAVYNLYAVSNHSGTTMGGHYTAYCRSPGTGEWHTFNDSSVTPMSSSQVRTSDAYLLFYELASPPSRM
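Cell-free coupled assay: 10nM USP2 core preincubated 30min RT with compound in Tris-HCl pH 8.0/CaCl2/CHAPS buffer, then 25nM Ub-CHOP2 and 25nM reporter substrate; fluorescence (Ex 485/Em 531) read after 60min RT, normalized to NEM inhibition, concentration-response curves fitted.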
Six1-Eya2 blk – inhibitors of human Six1/Eya2 interaction; AlphaScreen GST-Six1/His-Eya2 binding, biochemical; active compounds read low; actives 0.56% (n = 360,000); AID 651725; Q15475+O00167; activity change, % (no concentration beside the values); in the data active = activity change below about -65%; inconclusive = mostly about -30% to -63%
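Homogeneous AlphaScreen proximity assay pairing GST-Six1 with His-tagged Eya2 (added as 5X mix: 250 nM and 500 nM) in 50 mM Tris pH 8.0, 300 mM NaCl, 1 mM TCEP. Glutathione donor and nickel acceptor beads; 1 h, 37 °C, dark.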
Hits are given with their value; [ ] = another dose, or the depositor's remark. This is a sample that favours compounds with a hit; in the whole collection about 1.2% have one here. Unless noted, calls follow the shape of the dose curve; as a rule, active = well fitted curve in the direction sought with a large enough effect; inconclusive = small, poorly fitted or top-dose-only effect, or another doubt; inactive = no such curve, though single readings can be large; an effect the other way counts as inactive or inconclusive.

`COc1ccc(/C(C)=N/NC(=O)CNC(=O)c2ccncc2)c(OC)c1` gave CtBP-E1A blk inactive, Eya2 phos inh inactive, uPA generation inactive, USP2a block inactive and Six1-Eya2 blk inactive.
`O=C(Nc1nc(-c2ccccn2)cs1)c1ccc([N+](=O)[O-])o1` gave CtBP-E1A blk -92.1, L3MBTL1 block 12.6µM, Eya2 phos inh inactive, uPA generation inactive, USP2a block inactive and Six1-Eya2 blk -73.4.
Screening CCOC(=O)c1sc(NC(=O)CCc2ccccc2)nc1C returned L3MBTL1 block inactive, Eya2 phos inh inactive, uPA generation 4.5µM, USP2a block inactive and Six1-Eya2 blk inactive.
`Cc1ccc(C(=O)Nc2nc(-c3ccccn3)cs2)o1` gave CtBP-E1A blk inconclusive, L3MBTL1 block inconclusive, Eya2 phos inh inconclusive, uPA generation inconclusive, USP2a block inactive and Six1-Eya2 blk -92.8.
For O=C(NCc1ccccc1)C1CCCN1C(=O)Nc1ccccc1[N+](=O)[O-] (centres undefined) the results were CtBP-E1A blk inactive, L3MBTL1 block inactive, Eya2 phos inh inactive, uPA generation inactive, USP2a block inactive and Six1-Eya2 blk inactive.
COc1ccc(S(=O)(=O)N2CCOC23CCN(S(=O)(=O)c2cc(F)ccc2F)CC3)cc1 was read as CtBP-E1A blk inactive, L3MBTL1 block inactive, Eya2 phos inh inactive, uPA generation inactive, USP2a block inactive and Six1-Eya2 blk -69.
CCOC(=O)c1sc(NC(=O)CNCc2ccccn2)c(C(=O)OCC)c1C was read as CtBP-E1A blk -71, L3MBTL1 block inactive, Eya2 phos inh inactive, uPA generation inactive, USP2a block inactive and Six1-Eya2 blk inconclusive.
For O=C(O)c1ccc2c(c1)C(=O)/C(=C\c1ccco1)C2=O the results were CtBP-E1A blk inactive, L3MBTL1 block 3.2µM, Eya2 phos inh inactive, uPA generation inactive, USP2a block inactive and Six1-Eya2 blk inconclusive.
For CC(=O)NC(CC(=O)OCC(=O)c1cc(C)ccc1C)c1ccccc1 (centres undefined) the results were CtBP-E1A blk inactive, L3MBTL1 block inactive, Eya2 phos inh inactive, uPA generation inactive, USP2a block inactive and Six1-Eya2 blk inactive.
CC1=C(C(=O)N(C)C)C(c2ccc(N3CCOCC3)cc2)NC(=O)N1 (centres undefined) was read as CtBP-E1A blk inactive, Eya2 phos inh inactive, uPA generation inactive, USP2a block inactive and Six1-Eya2 blk inactive.
Screening C=CC(C)(C)c1c(O)c(CC=C(C)C)c(O)c2c(=O)c3ccc(O)c(O)c3oc12 returned CtBP-E1A blk inactive, uPA generation 11µM and Six1-Eya2 blk inactive.
For Cc1ccc(-c2cc(=O)c3cc(C)ccc3[nH]2)cc1 the results were CtBP-E1A blk inactive, L3MBTL1 block inactive, Eya2 phos inh inactive, uPA generation 1.1µM, USP2a block inactive and Six1-Eya2 blk inactive.
Screening Cc1cnc(C(=O)NC(C)CCc2ccccc2)cn1 (centres undefined) returned CtBP-E1A blk inactive, L3MBTL1 block inactive, Eya2 phos inh inactive, uPA generation inactive, USP2a block inactive and Six1-Eya2 blk inactive.
For Cc1[nH]nc2c1C(c1ccco1)C(C#N)=C(N)O2 (centres undefined) the results were CtBP-E1A blk inactive, L3MBTL1 block inactive, Eya2 phos inh inactive, uPA generation inactive, USP2a block inactive and Six1-Eya2 blk inactive.
COc1cc2cc(Oc3ccc4ccc(=O)oc4c3)c(=O)oc2cc1OC1OC(COC(=O)CC(C)(O)CC(=O)O)C(O)C(O)C1O (centres undefined) was read as CtBP-E1A blk inconclusive, L3MBTL1 block inactive, Eya2 phos inh inactive, uPA generation inactive, USP2a block inactive and Six1-Eya2 blk inconclusive.
Screening CCc1ccc(-c2cc(C)no2)cc1S(=O)(=O)N1CCN(c2ccccc2OC)CC1 returned CtBP-E1A blk -79, Eya2 phos inh inactive, uPA generation inactive, USP2a block inactive and Six1-Eya2 blk inconclusive.
`COc1ccccc1C(=O)COC(=O)C1CCN(S(=O)(=O)c2ccc(C)c(C)c2)CC1` gave CtBP-E1A blk inactive, L3MBTL1 block inactive, Eya2 phos inh inactive, uPA generation inactive, USP2a block inactive and Six1-Eya2 blk inactive.
For CCc1cccc2c(C(=O)COC(=O)[C@@H]3CC(O)CN3S(=O)(=O)c3ccccc3[N+](=O)[O-])c[nH]c12 (some centres undefined) the results were CtBP-E1A blk inactive, L3MBTL1 block inactive, Eya2 phos inh inactive, uPA generation inactive, USP2a block inactive and Six1-Eya2 blk inactive.
For COc1ccc(OC)c(/C=N/c2oc(-c3ccco3)c(-c3ccco3)c2C#N)c1 the results were CtBP-E1A blk inactive, L3MBTL1 block 25µM, Eya2 phos inh inactive, uPA generation inactive, USP2a block inactive and Six1-Eya2 blk inactive.
`C(=N\Nc1nncc2ccccc12)/c1ccccn1` gave CtBP-E1A blk -95.5, Eya2 phos inh inactive, uPA generation inactive, USP2a block inactive and Six1-Eya2 blk -74.5.
`O=C(CSc1nc(-c2ccc(F)cc2)nc2ccc(F)cc12)Nc1cccc(C(=O)O)c1` gave CtBP-E1A blk inactive, L3MBTL1 block inactive, Eya2 phos inh inactive, uPA generation inactive, USP2a block inactive and Six1-Eya2 blk inactive.
NC(=O)C1CCN(CC(O)COCc2ccccc2Cl)CC1 (centres undefined) was read as CtBP-E1A blk inactive, Eya2 phos inh inactive, uPA generation inactive, USP2a block inactive and Six1-Eya2 blk inactive.
For Oc1ccc(COc2cccc3ccccc23)c2cccnc12 the results were L3MBTL1 block inactive, Eya2 phos inh inactive and USP2a block inactive.
`Cc1ccc(S(=O)(=O)CCC(=O)Nc2nc(-c3ccccn3)cs2)cc1` gave CtBP-E1A blk -73, L3MBTL1 block inactive, Eya2 phos inh inactive, uPA generation inconclusive, USP2a block inactive and Six1-Eya2 blk inconclusive.
`COc1ccc(S(=O)(=O)NNC(=O)C(=O)NNc2ccccn2)cc1` gave CtBP-E1A blk inconclusive, L3MBTL1 block inactive, Eya2 phos inh inactive, uPA generation inactive, USP2a block inactive and Six1-Eya2 blk -90.8.
`COc1cccc(NC(=O)/C=C/c2ccc([N+](=O)[O-])cc2)c1` gave CtBP-E1A blk inactive, Eya2 phos inh inactive, uPA generation inactive, USP2a block inactive and Six1-Eya2 blk inactive.
For COC(=O)COc1ccc(/C=N/NC(=O)c2ccc(N(Cc3ccccc3)S(C)(=O)=O)cc2)cc1 the results were CtBP-E1A blk -79.1, L3MBTL1 block inactive, Eya2 phos inh inactive, uPA generation inactive, USP2a block inactive and Six1-Eya2 blk -75.3.
`Cc1cnc(C)c(Nc2nc(C(N)c3ccccc3)cs2)n1` (centres undefined) gave CtBP-E1A blk -66 and Six1-Eya2 blk inconclusive.
Screening COP(=O)(OC)C(=NNS(=O)(=O)c1ccc(C)cc1)c1ccccc1 returned CtBP-E1A blk inactive and Six1-Eya2 blk inactive.
`O=C(NCCNC1CCC(c2ccccc2)CC1)c1cccs1` (centres undefined) gave CtBP-E1A blk inactive, L3MBTL1 block inactive, Eya2 phos inh inactive, uPA generation inactive, USP2a block inactive and Six1-Eya2 blk inactive.
CCOC(=O)C1CCN(C(=O)CCS(=O)(=O)c2ccc3c(c2)n(C)c(=O)c(=O)n3C)CC1 was read as CtBP-E1A blk inactive, L3MBTL1 block inactive, Eya2 phos inh inactive, uPA generation inactive, USP2a block inactive and Six1-Eya2 blk inactive.
`CSc1ccc(C=NNc2ccc(S(=O)(=O)Nc3ccccc3C(=O)O)cc2[N+](=O)[O-])cc1` gave CtBP-E1A blk inactive, L3MBTL1 block 20µM, Eya2 phos inh inactive, uPA generation inactive, USP2a block inactive and Six1-Eya2 blk inactive.
